# Several values for one entry are separate records, joined by “and”; a condition that tells them apart may be missing. Equal entries are not always repeated. Results filed as inconclusive are left out. Activity calls are given as the source filed them. Unless noted, calls follow the shape of the dose curve; as a rule, active = well fitted curve in the direction sought with a large enough effect; inconclusive = small, poorly fitted or top-dose-only effect, or another doubt; inactive = no such curve, though single readings can be large; an effect the other way counts as inactive or inconclusive.
# How the values were obtained:
# [1] = Primary qHTS for inhibitors of nuclear receptor binding SET domain protein 2 (NSD2) in an isogenic RCH-ACV NSD2 p.E1099K mutant (9B) (AID 1645876); conditions: RCH-ACV NSD2 E1099K (9B) viability, CellTiter-Glo, 72 h; series mostly up to 44.9 µM; also: nearly all actives have a fitted effect of over 70% in size; also: potency is read from the fitted curve at half-maximal effect
# [2] = Primary qHTS for inhibitors of nuclear receptor binding SET domain protein 2 (NSD2) in an RCH-ACV wild type WT cells (2C) (AID 1645877); conditions: RCH-ACV (leukaemia line) NSD2 WT (2C) viability, CellTiter-Glo, 72 h; series mostly up to 44.9 µM; also: nearly all actives have a fitted effect of over 70% in size; also: potency is read from the fitted curve at half-maximal effect
# [3] = molecular target: Glutathione peroxidase 1 (Homo sapiens) (UniProt P07203); assay: Primary qHTS Assay for Inhibitors of Recombinant Selenoprotein Glutathione Peroxidase 1 (GPX1) (AID 1845191); conditions: recombinant GPX1, GR-coupled NADPH fluorescence, 15 min; series mostly up to 48.8 µM; also: nearly all actives have a fitted effect of over 65% in size; also: potency is read from the fitted curve at half-maximal effect
# Chain of Glutathione peroxidase 1 (Homo sapiens) (P07203 whole entry, looked up): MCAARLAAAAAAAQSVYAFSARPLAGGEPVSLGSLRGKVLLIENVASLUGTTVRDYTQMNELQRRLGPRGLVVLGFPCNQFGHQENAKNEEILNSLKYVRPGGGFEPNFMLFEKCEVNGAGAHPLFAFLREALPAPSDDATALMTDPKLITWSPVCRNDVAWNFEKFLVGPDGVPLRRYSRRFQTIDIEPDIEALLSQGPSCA
# Outline: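 GR-coupled readout: NADPH consumption tracked by fluorescence, ex 340/em 450 nm, at t=0 and after 15 min at RT. Final mix 10 nM GPX1, 1 mM GSH, 0.5 mM CHP, 0.5 mM NADPH, 100 nM GR, 0.01% BSA, following 30 min enzyme–compound preincubation.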
# [4] = molecular target: Phospholipid hydroperoxide glutathione peroxidase GPX4 (Homo sapiens) (UniProt P36969); assay: Primary qHTS Assay for Inhibitors of Recombinant Selenoprotein Glutathione Peroxidase 4 (GPX4) (AID 1845192); conditions: recombinant GPX4, GR-coupled NADPH fluorescence, 15 min; series mostly up to 50 µM; also: nearly all actives have a fitted effect of over 65% in size; also: potency is read from the fitted curve at half-maximal effect
# Chain of Phospholipid hydroperoxide glutathione peroxidase GPX4 (Homo sapiens) (P36969 whole entry, looked up): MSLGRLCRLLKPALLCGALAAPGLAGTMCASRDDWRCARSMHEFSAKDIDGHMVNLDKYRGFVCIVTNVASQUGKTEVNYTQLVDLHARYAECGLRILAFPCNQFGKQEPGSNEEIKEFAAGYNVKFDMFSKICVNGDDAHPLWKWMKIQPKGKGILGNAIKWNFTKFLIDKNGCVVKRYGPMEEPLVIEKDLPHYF
# Outline: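 Steps: GPX4 plus compound, 30 min RT; add GR/GSH/NADPH master mix; start with cumene hydroperoxide; read 340/450 nm fluorescence at 0 and 15 min. Finals were 200 nM GPX4, 1 mM GSH, 0.5 mM CHP, 0.5 mM NADPH, 100 nM GR.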
# [5] = qHTS drug screen for cell cycle checkpoint inhibitors in PARPi-resistant BRCA-mutant ovarian cancer cell lines. (AID 1963452; calls by dose curve; also: potency is read from the fitted curve at half-maximal effect); conditions: PEO1/OlaR viability, CellTiter-Glo luminescence, 96 h; for Z-AUC: stronger effect = lower value
# Outline: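 PEO1, PEO4 and PEO1/OlaR ovarian cancer cells, 600 per well, exposed 96 h at 37C to a dilution series. Viability read by CellTiter-Glo luminescence, normalized to DMSO and empty wells; activity summarized as Z-AUC.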
# [6] = molecular target: Rap guanine nucleotide exchange factor 3 (Homo sapiens) (UniProt O95398); assay: Confirmatory qHTS for antagonist of cAMP-regulated guanine nucleotide exchange factor 3 (EPAC1) (AID 1645880); conditions: EPAC1 Rap1B-BODIPY-GDP exchange, fluorescence; series mostly up to 115 µM; also: nearly all actives have a fitted effect of over 55% in size; also: potency is read from the fitted curve at half-maximal effect
# Chain of Rap guanine nucleotide exchange factor 3 (Homo sapiens) (O95398 whole entry, looked up): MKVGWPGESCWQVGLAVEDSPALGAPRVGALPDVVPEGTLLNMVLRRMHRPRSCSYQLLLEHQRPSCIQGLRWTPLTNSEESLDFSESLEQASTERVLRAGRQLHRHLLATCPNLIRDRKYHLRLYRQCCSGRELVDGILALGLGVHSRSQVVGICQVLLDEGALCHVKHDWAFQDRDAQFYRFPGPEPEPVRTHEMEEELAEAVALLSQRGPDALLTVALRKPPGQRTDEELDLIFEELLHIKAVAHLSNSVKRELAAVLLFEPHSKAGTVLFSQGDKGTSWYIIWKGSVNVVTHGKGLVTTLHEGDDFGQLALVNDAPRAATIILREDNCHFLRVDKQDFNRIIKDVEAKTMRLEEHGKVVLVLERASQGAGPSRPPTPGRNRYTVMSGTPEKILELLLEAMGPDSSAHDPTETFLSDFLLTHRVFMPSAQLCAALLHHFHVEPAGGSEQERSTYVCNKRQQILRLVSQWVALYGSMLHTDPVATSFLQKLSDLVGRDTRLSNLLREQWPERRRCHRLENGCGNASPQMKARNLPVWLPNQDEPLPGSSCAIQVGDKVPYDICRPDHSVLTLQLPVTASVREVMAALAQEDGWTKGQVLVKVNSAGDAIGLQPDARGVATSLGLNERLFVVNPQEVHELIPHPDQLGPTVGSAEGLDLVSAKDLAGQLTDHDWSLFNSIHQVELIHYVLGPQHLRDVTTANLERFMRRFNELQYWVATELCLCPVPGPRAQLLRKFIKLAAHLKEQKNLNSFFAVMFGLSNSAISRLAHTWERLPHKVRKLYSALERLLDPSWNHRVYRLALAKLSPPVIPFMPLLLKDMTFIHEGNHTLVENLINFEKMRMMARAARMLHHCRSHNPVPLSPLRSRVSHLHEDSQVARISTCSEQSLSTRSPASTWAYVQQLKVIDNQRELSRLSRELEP
# Outline: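 Released BODIPY-GDP fluoresces less than Rap1-bound BODIPY-GDP; the signal is followed at 480/540 nm at 5-min intervals over 30 min, after 5 min at room temperature. Reactions contain 100 nM EPAC1, 250 nM RAP1B-BODIPY-GDP and 50 uM GDP; results are normalized to ATA and DMSO.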
# [7] = molecular target: Rap guanine nucleotide exchange factor 3 (Homo sapiens) (UniProt O95398); assay: Confirmatory qHTS for agonist of cAMP-regulated guanine nucleotide exchange factor 3 (EPAC1) (AID 1645881); conditions: EPAC1 Rap1B BODIPY-GDP exchange fluorescence; series mostly up to 154 µM;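 also: EPAC1 catalysed release of BODIPY-GDP from Rap1B seen as fluorescence loss; 100% = effect of cAMP agonist control; nearly all actives have a fitted effect of over 75% in size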
# [8] = NCATS anti-infectives library activity on HEK293 viability as a counter-qHTS vs the C. elegans viability qHTS (AID 1745854); conditions: HEK293 viability counter-screen; series mostly up to 41.8 µM;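 also: HEK293 cells exposed to compounds for 24 hr before the viability read; % is scaled to controls: 0 for no effect and ±100 for the full control effect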
# Outline: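 Compound titrations (final up to 41.7 uM) were incubated with HEK293 cells for 24 hr at 37C under 5% CO2. Viable cells were quantified with CellTiter-Glo after 10 min at ambient temperature.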
# [9] = measured here: PEO1 parental Z-AUC
compound,measurement,setting,value
CCNCCc1ccc(CN(CC)c2cc(OC)ccc2[C@@H]2CCc3cc(O)ccc3C2)cc1,Potency,[1],6.61 µM (active)
same,Potency,[2],7.42 µM (active)
same,Potency,[3],inactive
same,Potency,[4],inactive
same,Z-AUC,[5],-0.771 (inactive)
same,Z-AUC,[5]; [9],-0.865
same,Z-AUC,[5]; measured here: PEO4 Z-AUC,-1.44
CC(/C=C/[C@@H]1C[C@]1(C)c1ccc2c(c1)C(C)(C)CCC2(C)C)=C\C(=O)O,Potency,[1],inactive
same,Potency,[2],inactive
same,Potency,[3],inactive
same,Z-AUC,[5],-0.0414 (inactive)
same,Z-AUC,[5]; [9],0.571
same,Z-AUC,[5]; measured here: PEO4 Z-AUC,0.122
Cc1cc(OCCCc2c3n(c4c(-c5c(C)nn(C)c5C)c(Cl)ccc24)[C@H](C)CN(c2cn(C)c4ccc(C(=O)O)cc24)C3=O)cc(C)c1Cl,Potency,[1],4.68 µM (active)
same,Potency,[2],2.09 µM (active)
same,Potency,[3],inactive
same,Potency,[4],3.21 µM (active)
same,Z-AUC,[5],1.46 (inactive)
same,Z-AUC,[5]; [9],0.906
same,Z-AUC,[5]; measured here: PEO4 Z-AUC,1.25
C=C1C(=O)OC2/C=C(/C)CC/C=C(/C)CCC12 (stereo unspecified),Potency,[1],11.8 µM (active)
same,Potency,[2],8.33 µM (active)
same,Potency,[4],inactive
same,Z-AUC,[5],1.69 (inactive)
same,Z-AUC,[5]; [9],1.29
same,Z-AUC,[5]; measured here: PEO4 Z-AUC,1.11
COc1ccc(S(=O)(=O)N(C(C)=O)c2ccccc2/C=C/c2cc[n+]([O-])cc2)cc1,Potency,[1],1.05 µM (active)
same,Potency,[2],1.05 µM (active)
same,Potency,[3],inactive
same,Potency,[5],1.1 µM (active)
same,Z-AUC,[5]; [9],-1.34
same,Z-AUC,[5]; measured here: PEO4 Z-AUC,-1.39
NC(=O)c1ccc2nc(-c3ccc(C4(N)CCC4)cc3)c(-c3ccccc3)n2n1,Potency,[1],0.296 µM (active)
same,Potency,[2],0.332 µM (active)
same,Potency,[3],inactive
same,Potency,[4],inactive
same,Z-AUC,[5],-0.331 (inactive)
same,Z-AUC,[5]; [9],-0.179
same,Z-AUC,[5]; measured here: PEO4 Z-AUC,0.0521
O=C(c1ccc(Nc2nc(C3CC3)cn3c(-c4cn[nH]c4)cnc23)c(F)c1)N1CCOCC1,Potency,[1],9.34 µM (active)
same,Potency,[2],9.34 µM (active)
same,Potency,[3],inactive
same,Potency,[4],inactive
same,Z-AUC,[5],0.98 (inactive)
same,Z-AUC,[5]; [9],0.912
same,Z-AUC,[5]; measured here: PEO4 Z-AUC,1.07
Cc1noc(-c2ccc(-c3ccc(C4(C(=O)O)CC4)cc3)cc2)c1NC(=O)O[C@H](C)c1ccccc1,Potency,[1],16.6 µM (active)
same,Potency,[2],16.6 µM (active)
same,Potency,[4],9.04 µM (active)
same,Z-AUC,[5],1.39 (inactive)
same,Z-AUC,[5]; [9],1.53
same,Z-AUC,[5]; measured here: PEO4 Z-AUC,1.53
COc1cc(Nc2cnc(C#N)c(O[C@H](C)CN(C)C)n2)ncc1-c1cnn(C)c1,Potency,[1],0.148 µM (active)
same,Potency,[2],0.833 µM (active)
same,Potency,[4],inactive
same,Z-AUC,[5],-0.958 (inactive)
same,Z-AUC,[5]; [9],-0.63
same,Z-AUC,[5]; measured here: PEO4 Z-AUC,-0.472
CC[C@@H]1[C@H](F)C(=O)N[C@@H]1COc1nccc2cc(C(N)=O)c(OC)cc12,Potency,[1],14.8 µM (active)
same,Potency,[2],10.5 µM (active)
same,Potency,[4],18 µM (active)
CSc1ccc(C(=O)/C=C/c2cc(C)c(OC(C)(C)C(=O)O)c(C)c2)cc1,Potency,[1],19.1 µM (active)
same,Potency,[2],17.1 µM (active)
same,Potency,[3],inactive
same,Z-AUC,[5],-0.442 (inactive)
same,Z-AUC,[5]; [9],0.00794
same,Z-AUC,[5]; measured here: PEO4 Z-AUC,-0.391
CCN(C)S(=O)(=O)Nc1ccc(F)c(C(=O)c2c[nH]c3ncc(-c4cnc(C5CC5)nc4)cc23)c1F,Potency,[1],8.33 µM (active)
same,Potency,[2],7.42 µM (active)
same,Potency,[3],inactive
same,Z-AUC,[5],0.933 (inactive)
same,Z-AUC,[5]; [9],0.554
same,Z-AUC,[5]; measured here: PEO4 Z-AUC,0.574
N#Cc1cccnc1N1CCN(C(=O)c2cccc(Cc3n[nH]c(=O)c4ccccc34)c2)CC1,Potency,[1],0.0332 µM (active)
same,Potency,[2],0.0209 µM (active)
same,Potency,[3],inactive
same,Potency,[4],inactive
same,Z-AUC,[5],-1.35 (inactive)
same,Z-AUC,[5]; [9],-2.79
same,Z-AUC,[5]; measured here: PEO4 Z-AUC,-1.63
C=CC(=O)Nc1cccc(Oc2nc(Nc3ccc(N4CCN(C)CC4)cc3)nc3ccsc23)c1,Potency,[1],3.32 µM (active)
same,Potency,[2],3.32 µM (active)
same,Potency,[3],inactive
same,Potency,[4],inactive
same,Z-AUC,[5],-0.291 (inactive)
same,Z-AUC,[5]; [9],-0.486
same,Z-AUC,[5]; measured here: PEO4 Z-AUC,-0.146
CC1COc2ccccc2N1S(=O)(=O)c1cc(Cl)ccc1Cl (stereo unspecified),Potency,[6],inactive
same,Potency,[7],inactive
CCCCCc1ccc(/C=C/[C@H](O)[C@@H](CO)NC)cc1,Potency,[1],23.1 µM (active)
same,Potency,[3],inactive
CCn1c(-c2nonc2N)nc2cncc(C(=O)N3CC[C@H](N)C3)c21,Potency,[1],10.3 µM (active)
same,Potency,[3],inactive
Cc1c(CN2CCC(Nc3ncnc4sc(CC(F)(F)F)cc34)CC2)ccc2c1cc(C#N)n2Cc1cn[nH]c1,Potency,[2],3.32 µM (active)
same,Potency,[3],inactive
same,Potency,[4],inactive
same,Z-AUC,[5],-0.417 (inactive)
same,Z-AUC,[5]; [9],-0.643
same,Z-AUC,[5]; measured here: PEO4 Z-AUC,-0.075
CCc1ccc2nc(Nc3cc(Cc4ccccc4)nc(NC4CCC(O)CC4)n3)sc2c1 (stereo unspecified),Potency,[2],23.5 µM (active)
same,Z-AUC,[5],-0.86 (inactive)
same,Z-AUC,[5]; [9],-0.737
same,Z-AUC,[5]; measured here: PEO4 Z-AUC,-0.703
COC(=O)N[C@H](C(=O)N1CCC[C@H]1c1ncc(-c2ccc(-c3ccc(-c4cnc([C@@H]5CCCN5C(=O)[C@@H](NC(=O)OC)C(C)C)[nH]4)cc3)cc2)[nH]1)C(C)C,Potency,[2],20.9 µM (active)
same,Potency,[3],16.1 µM (active)
same,Potency,[4],18 µM (active) and 20 µM (active)
same,Z-AUC,[5],-0.519 (inactive)
same,Z-AUC,[5]; [9],-0.789
same,Z-AUC,[5]; measured here: PEO4 Z-AUC,-0.801
Cc1ccc([C@@H]2O[C@H](CO)[C@@H](O)[C@H](O)[C@H]2O)cc1Cc1ccc(-c2ccc(F)cc2)s1,Potency,[1],23.5 µM (active)
same,Potency,[2],20.9 µM (active)
same,Potency,[4],inactive
same,Z-AUC,[5],-0.931 (inactive)
same,Z-AUC,[5]; [9],-1.18
same,Z-AUC,[5]; measured here: PEO4 Z-AUC,-1.2
Nc1cc(N)cc(N)c1,Potency,[6],28 µM (active)
C=C1[C@H](OC(=O)/C=C(\C)CC)C[C@@H](C(C)C)[C@@H]2[C@H]([C@@H](C)OC(C)=O)C(=O)C[C@@H]12,Potency,[1],inactive
same,Potency,[2],inactive
same,Potency,[4],inactive
same,Z-AUC,[5],1.28 (inactive)
same,Z-AUC,[5]; [9],0.917
same,Z-AUC,[5]; measured here: PEO4 Z-AUC,1.09
C=CC(=O)Nc1ccc(F)c(-c2ncnc3[nH]cc(C(=O)OCC)c23)c1,Potency,[1],16.6 µM (active)
same,Potency,[2],14.8 µM (active)
same,Potency,[4],inactive
same,Z-AUC,[5],0.543 (inactive)
same,Z-AUC,[5]; [9],0.95
same,Z-AUC,[5]; measured here: PEO4 Z-AUC,0.747
COc1ccc2c(c1)[C@@H]1C[C@]1(C(=O)N1[C@@H]3CC[C@H]1CN(C)C3)Cn1c-2c(C2CCCCC2)c2ccc(C(=O)NS(=O)(=O)N(C)C)cc21,Potency,[1],20.6 µM (active)
same,outcome,[8],inactive
CCN1/C(=C/C(C)=O)Sc2ccc(O)cc21,Potency,[2],14.6 µM (active)

# From PubChem BioAssay (NCATS)
